High-throughput results: PubChem, several laboratories
An excerpt weighted towards active compounds, which were near 27% of everything screened.
Cav3 T inh: inhibitors of human Cav3.2 T-type calcium channel. 4% of 100,000 active. AID 449739. B-score at 10 µM. Cav3.2-expressing cells, Fluo-4 calcium fluorescence FDSS; hits give low values. O95180;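 active means single-dose well whose peak fluorescence ratio is a statistical outlier from its plate by either plate-standardised score or position-corrected B-score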
PTK2B oligo ant: Pyk2 (human) oligomerization antagonism; Q293 cells, Pyk2 FERM NanoBiT luminescence; hits give low values; Q14289; 0.83% of 99,000 active; z-score (the deposit names both 25 µM and 10 µM);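 active means Z-score of -3 or lower, scaled per plate to the spread of control and sample wells; inactive means z-score above -3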;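 further: negative z-score means lost luminescence so less FERM oligomerization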
CYP2C9 inhib: inhibitors of human CYP2C9 | inhibition, % at 5 µM | 20% of 96,000 active | CYP2C9 Supersomes, luciferin-H conversion, luminescence;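 active means blocking of liver enzyme CYP2C9 beyond about 50% at 5 µM, limit read from the data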
Target sequence (P11712 whole entry, looked up): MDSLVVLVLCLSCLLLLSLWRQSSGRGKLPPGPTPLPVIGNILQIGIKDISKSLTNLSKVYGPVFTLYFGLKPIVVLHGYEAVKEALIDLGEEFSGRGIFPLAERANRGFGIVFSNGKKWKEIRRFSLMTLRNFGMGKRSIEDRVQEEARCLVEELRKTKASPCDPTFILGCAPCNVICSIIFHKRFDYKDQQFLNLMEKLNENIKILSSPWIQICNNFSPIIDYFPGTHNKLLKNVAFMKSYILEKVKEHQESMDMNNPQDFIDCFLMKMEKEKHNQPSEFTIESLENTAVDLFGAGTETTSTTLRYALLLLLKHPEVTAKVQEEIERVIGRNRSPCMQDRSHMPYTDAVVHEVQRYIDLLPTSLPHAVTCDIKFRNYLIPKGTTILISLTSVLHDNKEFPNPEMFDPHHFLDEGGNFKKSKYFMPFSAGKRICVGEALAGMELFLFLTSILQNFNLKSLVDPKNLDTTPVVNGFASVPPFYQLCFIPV
CYP2C19 act: cytochrome P450 2C19 (human) activation | recombinant CYP2C19, luciferin-H EGE luminescence; hits give high values; 0 = fully inhibited enzyme, 1 = untreated enzyme | 96,000 tested, under 10 active | AID 1025 | P33261 | activation factor at 5 µM;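 active means activation factor of at least 2 at 5 µM in the primary screen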;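 further: 0 = wells with 2.5 mM tranylcypromine and 1 = vehicle-only wells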
CYP2C9 act: increases human cytochrome P450 2C9 activity. P11712. recombinant CYP2C9, luciferin-H conversion, luminescence; hits give high values; factor 1 = untreated enzyme, 0 = blocked. activation factor at 5 µM. 1.4% of 96,000 active. AID 1024;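 active means activation factor of 2 or more for CYP2C9 at a 5 µM dose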;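 further: 0 = sulfaphenazole-blocked wells and 1 = vehicle-only wells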
CYP2C19 inhib: inhibitors of human CYP2C19; inhibition, % at 5 µM; 21% of 96,000 active; CYP2C19 Supersomes, luciferin-H EGE luminescence, 30 min; P33261;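 active means CYP2C19 inhibition above a set limit at 5 µM in the primary screen, cut at about 50% in these data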;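 further: plate controls were negative control wells for no effect and 2.5 mM tranylcypromine positive control for full effect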
Starred values were filed as active, the others as inactive; x = no result given.

SMILES	Cav3 T inh	PTK2B oligo ant	CYP2C9 inhib	CYP2C19 act	CYP2C9 act	CYP2C19 inhib
CCC(C)c1ccc(O)c(NC(=O)c2ncn[nH]2)c1 (centres undefined)	0.52	-0.89	38	0.8	0.6	22
Cc1cc(C)n(CCCNCC(O)c2ccccc2)n1 (centres undefined)	-0.036	1.9	5	0.9	1	8
N#CC1=C(N)Oc2n[nH]c(-c3ccccc3)c2C1c1cccc(OC(=O)N2CCOCC2)c1 (centres undefined)	0.41	0.06	57*	0.8	0.4	19
O=C1OCCC1Sc1nnc(-c2ccccc2)o1 (centres undefined)	0.96	1.3	2	0.6	1	39
CN(C)C(CNC(=O)CCCc1c[nH]c2ccccc12)c1ccco1 (centres undefined)	1.4	0.14	-30	0.7	1.3	29
CCNC(=O)c1nc[nH]c1C(=O)NCC	0.025	1.2	8	0.8	0.9	15
c1ccc(-n2nnnc2SCc2ccccn2)cc1	0.59	0.72	28	0.1	0.7	88*
COC(=O)c1ccccc1NC(=O)Cn1cnc2c(cnn2-c2ccccc2)c1=O	0.15	0.82	10	1.1	0.9	-9
COC(=O)C1C(=O)c2c([nH]c(C(=O)OC3CCCCC3)c2C)CC1C (centres undefined)	-0.034	x	6	1.2	0.9	-23
COc1ccc(NC(=O)CN2CCCCC2)c([N+](=O)[O-])c1	-0.022	-0.04	-1	0.8	1	16
O=C(c1ccccc1F)N1CCN=C1SCc1cccnc1	0.4	x	50	0.2	0.5	82*
COc1ccccc1NC(=O)COc1ccc(/C=N/n2cnnc2)cc1OC	1.1	0.41	72*	0.4	0.3	56*
Fc1ccc(C[n+]2csc3ccccc32)cc1	0.64	0.44	60*	0.6	0.4	42
CC(C)(C)C1CCC2(CC1)C(C#N)=C(SCC(=O)NC1CCCCC1)NC(=O)C2C#N (centres undefined)	-4.2*	-1.2	92*	0.5	0.1	46
CC(C)(CS(=O)(=O)[O-])NC(=O)CC[N+](C)(C)CCO	0.61	0.16	-8	1.1	1.1	-13
C/C(=N\Nc1ccc([N+](=O)[O-])cc1[N+](=O)[O-])C(C)(C)C(C(=O)O)C(=O)O	x	0.18	x	x	x	x
CN(C[C@H](Cc1ccccc1)N(C[C@H](Cc1ccccc1)N(CCC(C)(C)C)N=O)N=O)N=O	-2.2	x	x	x	x	x
Cc1ccc(NC(=O)/C=C/c2cccs2)c([N+](=O)[O-])c1	-0.024	-0.25	-8	1.2	1.1	-16
Cc1ccc(-c2cc(N)n(Cc3ccc(Cl)cc3)n2)cc1	-5*	-0.9	62*	0.2	0.4	83*
COC(=O)c1ccc(NC(=S)NCCc2cccc(C)c2)cc1	-0.92	-0.93	79*	0.2	0.2	77*
O=C1N=C(N2CCC(Cc3ccccc3)CC2)S/C1=C/c1cn[nH]c1-c1ccccc1	x	-0.99	60*	0.5	0.4	48
O=C(Nc1nc(-c2ccccc2)cs1)C1CCCO1 (centres undefined)	0.15	-0.17	54*	0.4	0.5	62*
CCOC(=O)c1c(NCc2ccc3c(c2)OCO3)c2ccccc2[nH]c1=O	-0.062	0.06	13	0.3	0.9	74*
Cc1cc(-c2cc(-c3ccc(Cl)cc3)nc(N)c2C#N)co1	x	0.08	69*	0.2	0.3	83*
Cc1n[nH]c(C)c1S(=O)(=O)NCCc1ccc(Cl)cc1	-0.16	0.59	12	0.7	0.9	30
SMILES	Cav3 T inh	PTK2B oligo ant	CYP2C9 inhib	CYP2C19 act	CYP2C9 act	CYP2C19 inhib
CCOC(=O)N1CCN(C(=O)CN(c2cccc(C(F)(F)F)c2)S(C)(=O)=O)CC1	0.46	1.3	7	0.7	0.9	30
CCc1ccc(NC(=O)N(CCOC)C2CCN(C(C)=O)CC2)cc1	-0.66	0.49	-17	0.9	1.2	8
O=c1c2ccccc2c(-c2ccccc2)nn1Cc1ccc(Cl)cc1	0.66	-0.46	58*	0.3	0.4	66*
CC(NC(=O)NC12CC3CC(CC(C3)C1)C2)C1CCCO1 (centres undefined)	0.048	-0.46	x	x	x	x
CCc1nc(Nc2ccc3c(c2)OCO3)c2oc3ccccc3c2n1	x	-2.6	75*	0.5	0.3	51*
CC(=O)CN1Cc2ccccc2/C1=N\C(=O)Nc1ccccc1	0.22	-0.19	48	0.4	0.5	58*
